Assay [1] can be described thus: qHTS assay to test for compound auto fluorescence at 535 nm (green) in HEK293 cells (AID 720680). A general note: In qHTS, concentration-response curves come from the screen itself.
Assay [2] is described as follows: qHTS assay to test for compound auto fluorescence at 460 nm (blue) in HEK293 cell free culture (AID 720681). Summed up:
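Test compounds were pinned into cell-free culture medium (DMEM with 10% FBS) and fluorescence was read directly at Ex/Em 405/460 nm. Signals were expressed as fluorescence equivalents of triamterene, with DMSO vehicle as control.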

Assay [3] can be described thus: qHTS assay to test for compound auto fluorescence at 535 nm (green) in HEK293 cell free culture (AID 720682). In outline:
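Read-out: 485/535 nm fluorescence intensity, calibrated against fluorescein. Medium only (DMEM + 10% FBS, no cells); test compound or DMSO vehicle added by pintool before plate reading.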

Assay [4] is described as follows: qHTS assay to test for compound auto fluorescence at 590 nm (red) in HEK293 cell free culture (AID 720683). In outline:
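Tox21 10K library compounds were pinned into cell-free DMEM with 10% FBS and fluorescence was read at excitation 540 nm. Activity is expressed as Rose Bengal sodium equivalency.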

A short description of assay [5]: qHTS assay to test for compound auto fluorescence at 590 nm (red) in HepG2 cell free culture (AID 720684). Summed up: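 Measured in medium alone (MEM containing 10% FBS) following pintool addition of compound; emission at 590 nm with 540 nm excitation, referenced to Rose Bengal sodium.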
Assay [6] is described as follows: qHTS assay to test for compound auto fluorescence at 460 nm (blue) in HepG2 cell free culture (AID 720685). Summed up: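 Compound (23 nL) or DMSO pinned into cell-free MEM with 10% FBS; blue fluorescence read at 405/460 nm excitation/emission, expressed as auto-fluorescence equivalency to triamterene.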
A short description of assay [7]: qHTS assay to test for compound auto fluorescence at 535 nm (green) in HepG2 cell free culture (AID 720686).
Assay [8] in a line: qHTS assay to test for compound auto fluorescence at 460 nm (blue) in HepG2 cells (AID 720687). Summed up:
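Cells (2,000/well in MEM with 10% FBS) attached overnight at 37 C, then were exposed to compound or DMSO for 1 hr at 37 C, 5% CO2. Fluorescence read at Ex/Em 405/460 nm, expressed as triamterene-equivalent signal.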

Assay [9] addresses Glucocorticoid receptor (Homo sapiens) (UniProt P04150). Nature of the assay: qHTS assay to identify small molecule agonists of the glucocorticoid receptor (GR) signaling pathway (AID 720691; active = well fitted activation curve with a large enough effect in the signal ratio in the repeat runs, not every such curve was filed as active; inconclusive = weak or mixed curves, or effect the other way; inactive = no such curve, though single readings can be large or run the other way; the % refers to the signal ratio; note: potency is the fitted concentration of half-maximal effect). Summed up:
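Fluorescence intensity from LiveBLAzer B/G FRET substrate (2 h, room temperature) reports beta-lactamase expression driven by the glucocorticoid response element in GR-bla HeLa cells after 18 h compound exposure at 37 C.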

Assay [10] is described as follows: qHTS assay to identify small molecule antagonists of the glucocorticoid receptor (GR) signaling pathway - cell viability counter screen (AID 720693). Note: nearly all actives have a fitted effect of over 55% in size. Note: potency is the fitted concentration of half-maximal effect.
Assay [11] can be described thus: qHTS assay for identifying genotoxic compounds that show differential cytotoxicity against isogenic chicken DT40 cell lines with known DNA damage response pathways - wild type cell line (AID 743012). Note: nearly all actives have a fitted effect of over 60% in size. Note: potency is the fitted concentration of half-maximal effect. In outline: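 Wild type DT40, 300 cells/well, ~0.5 h settle at 37 C/5% CO2; compounds in DMSO added by pintool; 40 h at 37 C/5% CO2; CellTiter-Glo, 30 min RT; luminescence.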

Assay [12] in a line: qHTS assay for identifying genotoxic compounds that show differential cytotoxicity against isogenic chicken DT40 cell lines with known DNA damage response pathways - Rev3 mutant cell line (AID 743014). Note: nearly all actives have a fitted effect of over 55% in size. Note: potency is the fitted concentration of half-maximal effect.
Assay [13] is described as follows: qHTS assay for identifying genotoxic compounds that show differential cytotoxicity against isogenic chicken DT40 cell lines with known DNA damage response pathways - Rad54/Ku70 mutant cell line (AID 743015). Note: nearly all actives have a fitted effect of over 60% in size. Note: potency is the fitted concentration of half-maximal effect.
Assay [14] is described as follows: qHTS assay to identify small molecule antagonists of the androgen receptor (AR) signaling pathway - cell viability counter screen (AID 743033; note: nearly all actives have a fitted effect of over 45% in size).
Assay [15] can be described thus: qHTS assay to identify small molecule antagonists of the androgen receptor (AR) signaling pathway using the MDA cell line - cell viability counter screen (AID 743041; note: nearly all actives have a fitted effect of over 45% in size). In outline:
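Viability counter screen run alongside the AR antagonist reporter: cells seeded 5 h before compound, R1881 added, 16 h incubation at 37C without CO2, fluorescent CellTiter-Fluor signal quantified.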

Assay [16] concerns the target Glucocorticoid receptor (Homo sapiens) (UniProt P04150). Nature of the assay: qHTS assay to identify small molecule antagonists of the glucocorticoid receptor (GR) signaling pathway (AID 720692; active = well fitted inhibition curve with a large enough effect in the signal ratio in the repeat runs, not every such curve was filed as active; inconclusive = weak or mixed curves, or effect the other way; inactive = no such curve, though single readings can be large or run the other way; the % refers to the signal ratio). Summed up: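 HeLa GR-bla cells; cmpd + dex 5 nM final, 18 h 37 C; LiveBLAzer B/G FRET substrate 2 h RT; fluorescence intensity read. Antagonist mode, qHTS.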
Assay [17] addresses Androgen receptor (Homo sapiens) (UniProt P10275). Nature of the assay: qHTS assay to identify small molecule antagonists of the androgen receptor (AR) signaling pathway (AID 743035; active = well fitted inhibition curve with a large enough effect in the signal ratio in the repeat runs, not every such curve was filed as active; inconclusive = weak or mixed curves, or effect the other way; inactive = no such curve, though single readings can be large or run the other way; the % refers to the signal ratio). In outline: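 Fluorescence from a beta-lactamase FRET substrate (LiveBLAzer B/G, 2 h, room temperature) measured inhibition of R1881-stimulated signaling in GeneBLAzer AR-UAS-bla HEK293 cells exposed to compound for 16 h at 37C.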

Assay [18] shares this target. The experiment in a line: qHTS assay to identify small molecule agonists of the androgen receptor (AR) signaling pathway (AID 743036; active = well fitted activation curve with a large enough effect in the signal ratio in the repeat runs, with a control signal flat, not every such curve was filed as active; inconclusive = weak or mixed curves, or effect the other way; inactive = no such curve, though single readings can be large or run the other way; the % refers to the signal ratio). In outline: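 HEK293 cells stably carrying a UAS-driven beta-lactamase reporter (GeneBLAzer AR-UAS-bla-GripTite) were plated at 2,000 cells/well, rested 4 h at 37C, then exposed to compounds in DMSO for 16 h. LiveBLAzer B/G FRET substrate was added for 2 h at room temperature; fluorescence read.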

Assay [19] has the same target. The experiment in a line: qHTS assay to identify small molecule agonists of the androgen receptor (AR) signaling pathway using the MDA cell line (AID 743040; note: nearly all actives have a fitted effect of over 20% in size). In outline: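 Luminescence from ONE-Glo, read after 30 min at room temperature, reflects MMTV-driven luciferase in MDA-kb2 cells (AR- and GR-responsive). Treatment lasted 16 h at 37C, 0% CO2.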
The target is the same in assay [20]. Nature of the assay: qHTS assay to identify small molecule antagonists of the androgen receptor (AR) signaling pathway using the MDA cell line (AID 743042; note: nearly all actives have a fitted effect of over 55% in size). In outline: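 MDA-kb2 cells (human breast carcinoma, stably carrying an MMTV-luciferase reporter responsive to AR and GR) were plated at 3,000 cells/well and preincubated 5 hr at 37C, then given compound plus R1881 agonist for 16 h. ONE-Glo luminescence was read.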

The values that follow come from PubChem BioAssay (Tox21).

Unmarked numbers belong to inactive results. The source made the active and inactive calls. Unless noted, calls come from the whole dose curve; as a rule, active = well fitted curve in the direction sought with a large enough effect in the repeat runs; inconclusive = weak or mixed curves; inactive = no such curve, though single readings can be large; an effect the other way counts as inactive or inconclusive.

Chain of Glucocorticoid receptor (Homo sapiens) (P04150 whole entry, looked up): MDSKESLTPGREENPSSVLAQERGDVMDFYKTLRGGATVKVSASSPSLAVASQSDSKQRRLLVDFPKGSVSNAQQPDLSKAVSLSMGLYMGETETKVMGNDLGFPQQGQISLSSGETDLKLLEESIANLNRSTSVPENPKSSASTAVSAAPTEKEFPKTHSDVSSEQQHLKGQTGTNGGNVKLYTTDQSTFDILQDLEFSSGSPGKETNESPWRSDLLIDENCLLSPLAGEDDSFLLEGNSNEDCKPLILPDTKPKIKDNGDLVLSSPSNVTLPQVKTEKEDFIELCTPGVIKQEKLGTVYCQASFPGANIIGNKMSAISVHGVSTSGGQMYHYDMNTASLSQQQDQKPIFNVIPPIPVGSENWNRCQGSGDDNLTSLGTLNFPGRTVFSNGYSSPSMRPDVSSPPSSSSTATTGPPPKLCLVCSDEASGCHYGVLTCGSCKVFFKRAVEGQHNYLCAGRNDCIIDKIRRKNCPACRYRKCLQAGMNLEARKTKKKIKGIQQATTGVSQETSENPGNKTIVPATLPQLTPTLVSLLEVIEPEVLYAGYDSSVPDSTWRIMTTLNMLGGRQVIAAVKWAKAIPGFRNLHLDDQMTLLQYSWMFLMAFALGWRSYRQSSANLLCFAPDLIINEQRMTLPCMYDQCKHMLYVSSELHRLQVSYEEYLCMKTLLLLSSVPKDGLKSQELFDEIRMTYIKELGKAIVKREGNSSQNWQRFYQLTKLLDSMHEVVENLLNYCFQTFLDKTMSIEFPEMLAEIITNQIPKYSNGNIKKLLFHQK
Chain of Androgen receptor (Homo sapiens) (P10275 whole entry, looked up): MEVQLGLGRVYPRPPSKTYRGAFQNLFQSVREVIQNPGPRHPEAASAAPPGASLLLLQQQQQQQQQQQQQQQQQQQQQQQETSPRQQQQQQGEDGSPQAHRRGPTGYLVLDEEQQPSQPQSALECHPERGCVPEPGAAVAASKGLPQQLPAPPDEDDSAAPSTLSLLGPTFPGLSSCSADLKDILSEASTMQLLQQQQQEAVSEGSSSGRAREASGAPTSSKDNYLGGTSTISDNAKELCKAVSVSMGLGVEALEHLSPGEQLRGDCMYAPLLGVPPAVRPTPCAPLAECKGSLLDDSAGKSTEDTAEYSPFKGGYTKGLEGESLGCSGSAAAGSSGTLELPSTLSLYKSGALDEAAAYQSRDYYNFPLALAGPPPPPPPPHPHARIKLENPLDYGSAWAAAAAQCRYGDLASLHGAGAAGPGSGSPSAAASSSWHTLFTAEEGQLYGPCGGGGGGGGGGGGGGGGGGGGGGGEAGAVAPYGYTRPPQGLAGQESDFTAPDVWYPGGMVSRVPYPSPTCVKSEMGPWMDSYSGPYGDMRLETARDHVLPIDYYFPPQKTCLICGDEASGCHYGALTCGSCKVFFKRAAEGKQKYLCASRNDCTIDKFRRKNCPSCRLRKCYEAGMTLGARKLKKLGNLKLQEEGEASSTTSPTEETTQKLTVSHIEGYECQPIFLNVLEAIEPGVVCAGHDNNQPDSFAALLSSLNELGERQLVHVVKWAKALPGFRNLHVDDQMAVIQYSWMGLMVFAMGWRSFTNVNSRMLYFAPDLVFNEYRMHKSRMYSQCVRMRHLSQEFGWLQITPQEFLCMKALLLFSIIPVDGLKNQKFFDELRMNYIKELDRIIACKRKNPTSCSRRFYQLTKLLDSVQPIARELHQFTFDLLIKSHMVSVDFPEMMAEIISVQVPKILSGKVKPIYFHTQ

On to `COc1cc2c(Nc3ccc(Br)cc3F)ncnc2cc1OCC1CCN(C)CC1`, for which the result in [1], in assay [2], in assay [3], in assay [4], in [5] and in assay [6] was inactive. The compound was called inactive in assay [7], in [8], in assay [14] and in [15]. The Potency entry in assay [9] was “inactive”. For the same compound, the Potency in [10] was 23.9 µM (active); in assay [11], 5.31 µM (active); in assay [12], 5.96 µM (active); in [13] it was 6.68 µM (active).
For `CC(=O)Nc1ncc([N+](=O)[O-])s1`, the compound was called inactive in assay [1], in assay [2], in assay [3], in [4], in assay [5] and in assay [6]. For the same compound, the outcome in [7], in assay [8], in assay [14] and in assay [15] was inactive. The Potency result in assay [9], in assay [10], in assay [11], in assay [12] and in assay [13] was “inactive” in each case.
Take `C[C@H]1O[C@H](O[C@H]2[C@H](O)[C@@H](O)[C@@H](O[C@H]3[C@H](O)[C@@H](O)[C@H](O)O[C@@H]3CO)O[C@@H]2CO)[C@H](O)[C@@H](O)[C@@H]1N[C@H]1C=C(CO)[C@@H](O)[C@H](O)[C@H]1O`: the compound was classed as inactive in assay [1], in assay [2], in [3], in assay [4], in [5] and in [6]. In addition, the compound was called inactive in assay [7], in [8], in [16], in assay [14] and in [15]. The Potency result in assay [11], in [12] and in [13] was “inactive” each time.
`CC(C)(C)c1ccc(C=O)cc1`: the outcome in [1], in assay [2], in [3], in assay [4], in assay [5] and in [6] was inactive. Also, the compound was called inactive in [7], in [8], in [14] and in [15]. Further, the Potency result in assay [9], in assay [11], in [12] and in assay [13] was “inactive” in each case.
Take `C=CCOc1c(Br)cc(C(C)(C)c2cc(Br)c(OCC=C)c(Br)c2)cc1Br`: the call in assay [1], in assay [2], in assay [3], in [4], in assay [5] and in [6] was inactive. The compound was called inactive in assay [7], in [8], in [14] and in [15]. Moreover, the Potency result in [9], in assay [10], in assay [11], in [12] and in [13] was “inactive” in each case.
For `CNC(=O)NC`, the result in assay [1], in assay [2], in assay [3], in assay [4], in assay [5] and in assay [6] was inactive. Also, the call in assay [7], in assay [8], in assay [14], in assay [18], in assay [19] and in assay [15] was inactive. Moreover, the compound was classed as inactive in assay [20]. Also, the Potency result in assay [9], in [10], in assay [11], in assay [12], in assay [13] and in assay [17] was “inactive” in each case.
Consider `CC(C)CCC(=O)CCC(C)C`, for which the compound was called inactive in [1], in assay [2], in assay [3], in assay [4], in [5] and in assay [6]. Further, the outcome in assay [7], in [8], in assay [14] and in [15] was inactive. In addition, the Potency entry in [9] and in assay [10] was “inactive” throughout. Also, the figures for the Potency in [11], in assay [12] and in assay [13] were 68.6 µM (active), 68.6 µM (active) and 61.1 µM (active), respectively.
In the case of `Cc1nc2ccccc2c(=O)o1`, the compound was classed as inactive in assay [1], in assay [2], in assay [3], in assay [4], in assay [5] and in assay [6]. The compound was classed as inactive in [7], in assay [8], in [14] and in assay [15]. Also, the Potency result in assay [10], in [11], in [12] and in assay [13] was “inactive” each time.
Take `CC(C)C(=O)c1ccccc1`: the call in [1], in assay [2], in assay [3], in assay [4], in assay [5] and in assay [6] was inactive. The result in assay [7], in assay [8], in assay [14] and in [15] was inactive. Besides, the Potency entry in assay [10], in [11], in assay [12] and in assay [13] was “inactive” throughout.
As to `CN[C@@H]1[C@@H](O)[C@@H](O[C@@H]2[C@H](O)[C@H](O[C@H]3OC(CN)=CC[C@H]3N)[C@@H](N)C[C@H]2N)OCC1(C)O` (stereo partly drawn), the result in assay [1], in [2], in [3], in [4], in [5] and in assay [6] was inactive. Moreover, the compound was called inactive in assay [7], in [8], in assay [16], in assay [14] and in assay [15]. Also, the Potency entry in [9], in assay [11], in assay [12] and in [13] was “inactive” in each case.
As to `SCCSCCS`, the outcome in assay [1], in assay [2], in assay [3], in assay [4], in assay [5] and in assay [6] was inactive. The call in assay [7], in assay [8], in assay [14] and in assay [15] was inactive. Moreover, the Potency entry in [9], in assay [10], in assay [11], in assay [12] and in assay [13] was “inactive” in each case.
Turning to `Nc1ccc(/C=C/c2ccc(N)cc2S(=O)(=O)O)c(S(=O)(=O)O)c1`, the outcome in assay [1], in [2], in [3], in assay [4], in [5] and in assay [6] was inactive. Also, the result in assay [7], in assay [8], in assay [14] and in [15] was inactive. The Potency entry in assay [9] and in assay [10] was “inactive” in each case.
For `CC(=O)OCC(=O)[C@@]1(O)[C@H](OC(C)=O)C[C@H]2[C@@H]3CCC4=CC(=O)C=C[C@]4(C)[C@@]3(F)[C@@H](O)C[C@@]21C`, the call in assay [1], in [2], in assay [3], in assay [4], in assay [5] and in assay [6] was inactive. Besides, the call in assay [7], in [8], in assay [14] and in assay [15] was inactive. Moreover, the Potency in assay [9] was 0.134 µM [inconclusive] (active). For the same compound, the Potency result in assay [10] was “inactive”.
Regarding `CN(C)CCCNCCC#N`, the outcome in assay [1], in assay [2], in assay [3], in assay [4], in [5] and in assay [6] was inactive. The compound was classed as inactive in [7], in [8], in [14] and in assay [15]. Also, the Potency entry in assay [10], in [11], in assay [12] and in assay [13] was “inactive” each time.
